{"source": "PubChem BioAssay"}
{"target": "Torsin-1A (Homo sapiens) (UniProt O14656)", "sequence (O14656 whole entry, looked up)": "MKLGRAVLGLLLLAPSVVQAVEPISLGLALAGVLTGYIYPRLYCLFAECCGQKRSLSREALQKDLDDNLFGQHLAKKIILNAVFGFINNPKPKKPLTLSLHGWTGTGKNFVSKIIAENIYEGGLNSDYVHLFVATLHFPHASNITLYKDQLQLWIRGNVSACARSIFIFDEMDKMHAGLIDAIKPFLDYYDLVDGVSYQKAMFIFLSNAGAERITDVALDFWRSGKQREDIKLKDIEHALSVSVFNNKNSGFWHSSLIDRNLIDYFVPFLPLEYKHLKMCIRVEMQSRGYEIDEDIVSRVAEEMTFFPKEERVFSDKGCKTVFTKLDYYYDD", "test": "torsin A mutant lysate binding on microarrays – cell lysate, small-molecule microarray, COS7 lysate, 635/667 nm fluorescence, primary screen (AID 1150);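 note: score pools 667 nm emission and signal to noise measuring lysate protein binding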", "conditions": "COS7 hTOR1A mutant lysate, 635 nm fluorescence, higher = more signal"}
{"smiles": "CO[C@H]1COC(=O)CC=C[C@H](C)[C@@H](OC)COC(=O)CC=C[C@@H]1C", "composite z-score": 0.621}
{"smiles": "COCCOC(=O)N1C(=O)[C@@]2(c3cc(C#CCCO)ccc31)[C@H](C(=O)N1CCCCCCC1)[C@H]1C(=O)O[C@H](c3ccccc3)[C@H](c3ccccc3)N1[C@@H]2c1ccc(O)cc1", "composite z-score": 0.922}
{"smiles": "Cc1ccc(N2C(=O)c3ccccc3[C@@H](C(=O)NCc3ccccc3)[C@@H]2c2ccc(CO)cc2)nc1", "composite z-score": 0.276}
{"smiles": "CC(=O)NCCCC[C@@H]1NC(=O)[C@@H]2C[C@H](C(=O)NCCCCCNC(=O)CS)[C@H](c3ccc(O)cc3)N2C1=O", "composite z-score": 0.324}
{"smiles": "O=C(CS)NCCCCCNC(=O)[C@H]1C[C@H]2C(=O)N3CCC[C@H]3C(=O)N2[C@H]1c1ccc(O)cc1", "composite z-score": 0.0883}
{"smiles": "C[C@@H]1CC[C@H]2C(=O)N3CCC[C@H]3C(=O)N2[C@H]1c1ccc(Br)cc1", "composite z-score": 0.492}
{"smiles": "O=C1O[C@@H](c2ccccc2)[C@@H](c2ccccc2)N2[C@@H](c3ccc(O)cc3)[C@]3(C(=O)Nc4ccc(C#CC5(O)CCCCCC5)cc43)[C@@H](C(=O)Nc3nc4ccccc4s3)[C@H]12", "composite z-score": 0.757}
{"smiles": "C[N+](C)(C)CCCC[C@@H]1NC(=O)[C@H]2C[C@@H](C(=O)NCc3ccc(F)cc3)[C@@H](c3cccc(OCCO)c3)N2C1=O", "composite z-score": 1.07}
{"smiles": "CO[C@H]1COC(=O)[C@H](Cc2ccccc2)NC(=O)CC=C[C@@H](C)[C@H](OC)COC(=O)CC=C[C@@H]1C", "composite z-score": 0.189}
{"smiles": "COC(=O)c1c(CC[C@@H](CO)NC(=O)N[C@H](Cn2cc(-c3cncn3C)nn2)C(C)C)oc(C(C)=O)c1C(=O)OC", "composite z-score": 0.368}
{"smiles": "C=C(COC)/C(=C/C[C@@H](OC(C)=O)c1cccc(OCCO)c1)c1cc(C(=O)OC)ccc1OC", "composite z-score": -0.0193}
{"smiles": "COCC(=C=CC[C@H](O)c1ccc(OCCO)cc1)C[C@H](O)c1ccccn1", "composite z-score": 0.904}
{"smiles": "CCOC(=O)[C@H]1C/C=C/C[C@H](C(=O)OCC)C(=O)O[C@H]2[C@@H](OC)O[C@H](CO)[C@@H](OC(=O)Nc3ccc(Br)cc3)[C@@H]2OC1=O", "composite z-score": -0.2}
{"smiles": "CCN1C(C)=C(C(=O)OC)[C@@H](c2ccccc2)N2C(=O)[C@@]3(C(=O)OC)O[C@@]12[C@@H]1C(=O)N(c2ccccc2)C(=O)[C@@H]13", "composite z-score": 0.644}
{"smiles": "CC(C)N1CC=CC23O[C@@H]4/C=C\\CCCOC(=O)C4[C@H]2C(=O)N(CCCCCO)[C@@H]3C1=O", "note": "(stereo partly specified)", "composite z-score": 1.58}
{"smiles": "C=C(COC)/C(=C/C[C@H](OC(C)=O)c1ccc(OCCO)cc1)c1cnc2ccccc2c1", "composite z-score": -0.0171}
{"smiles": "COCCOC(=O)N1C(=O)[C@@]2(c3cc(C#CCNC(N)=O)ccc31)[C@H](c1ccc(OCCO)cc1)N1[C@H](c3ccccc3)[C@H](c3ccccc3)OC(=O)[C@H]1[C@@H]2C(=O)N1CCCCCCC1", "composite z-score": 0.576}
{"smiles": "CO[C@H]1COC(=O)[C@@H](OCc2ccccc2)C=C[C@H](C)[C@@H](OC)COC(=O)[C@H](OCc2ccccc2)C=C[C@@H]1C", "composite z-score": 0.128}
{"smiles": "NC(=O)NCC#Cc1ccc2c(c1)[C@]1(C(=O)N2)[C@H](C(=O)N2CCCCCCC2)[C@H]2C(=O)O[C@H](c3ccccc3)[C@H](c3ccccc3)N2[C@@H]1c1ccccc1OCCO", "composite z-score": 1.53}
{"smiles": "COCCCNC(=O)[C@@]1(Sc2ccc(C)cc2)CC(=O)N(Cc2cc(C(F)(F)F)cc(C(F)(F)F)c2)[C@@H]1c1ccc(CO)cc1I", "composite z-score": -0.693}
{"smiles": "C=CCC1=C[C@H]2[C@H]([C@@H]3C=C[C@]2(CC=C)C(=O)[C@]32CO2)[C@@]2(CO2)C1=O", "composite z-score": -0.0031}
{"smiles": "O=C(NCc1ccccc1)[C@@]1(CCS(=O)(=O)c2ccccc2)COC(c2ccc(OCCCO)cc2)=N1", "composite z-score": 0.576}
{"smiles": "C=CCNC(=O)[C@H]1[C@@H]2C(=O)O[C@@H](c3ccccc3)[C@@H](c3ccccc3)N2[C@@H](c2ccccc2OCCO)[C@]12C(=O)N(C(=O)OCCOC)c1ccc(C#CCNC(N)=O)cc12", "composite z-score": 0.296}
{"smiles": "CCCCO[C@H]1C[C@H]2C(Br)=C[C@@]1(CO)C(=O)[C@]21CO1", "composite z-score": 0.281}
{"smiles": "CN1CCC(CCCO)=CC1C1CC1", "note": "(stereo unspecified)", "composite z-score": 0.0677}
{"smiles": "COc1ccc(CCNC(=O)[C@@]2(c3ccc([N+](=O)[O-])cc3)CC(=O)N(C(C)C)[C@@H]2c2ccc(CO)cc2)cc1", "composite z-score": -0.87}
{"smiles": "Cc1ccc(S[C@]2(C(=O)O)CC(=O)N(Cc3ccccc3)[C@@H]2c2ccc(CO)cc2)cc1", "composite z-score": 0.12}
{"smiles": "C=CCc1cccc([C@@H]2[C@@H](C)CC[C@H]3C(=O)N4[C@H](c5cccc(CC=C)c5)[C@@H](C)CC[C@H]4C(=O)N23)c1", "composite z-score": 0.203}
{"smiles": "COc1ccc([Si](C)(C)[C@H]2[C@H](CCO)O[C@@]3(C(=O)N(Cc4ccc(N5CCCCC5=O)cc4)c4ccccc43)[C@@H]2C)cc1", "composite z-score": 0.62}
{"smiles": "CCCNC(=O)[C@@]1(Sc2ccc(C)cc2)CC(=O)N(Cc2ccccc2Cl)[C@@H]1c1ccc(CO)cc1", "composite z-score": 0.17}
{"smiles": "CO[C@H]1COC(=O)[C@H](CCSC)NC(=O)CC=C[C@@H](C)COC(=O)[C@@H](OCc2ccccc2)C=C[C@@H]1C", "composite z-score": 2.85}
{"smiles": "C[C@@H]1CC[C@H]2C(=O)N3[C@@H](CC[C@@H](C)[C@@H]3c3cccc(N4CCOCC4)c3)C(=O)N2[C@H]1c1cccc(N2CCOCC2)c1", "composite z-score": 0.312}
{"smiles": "CO[C@]12C=C(Br)[C@@H](C[C@@H]1c1ccccc1)[C@@]1(CO1)C2=O", "composite z-score": 0.309}
{"smiles": "C=CCC(OC(C)=O)[C@@H]1[C@@H](N(Cc2ccc(-c3ccccc3)cc2)C(=O)c2ccc(C)cc2)c2cc(OCCCO)ccc2N1C(=O)c1ccc(-c2ccccc2)cc1", "note": "(stereo partly specified)", "composite z-score": 0.119}
{"smiles": "CC(=O)NCCCC[C@@H]1NC(=O)[C@@H]2C[C@H](C(=O)NCCCCCCN(C)C)[C@H](c3ccc(O)cc3)N2C1=O", "composite z-score": 1.52}
{"smiles": "O=C1c2ccccc2[C@](Cc2ccccc2I)(C(=O)NCc2ccccc2)[C@H](c2ccc(CO)cc2)N1Cc1ccccc1C(F)(F)F", "composite z-score": -0.162}
